Laboratory results as given in PMC5540273 (PLoS ONE, 2017).

Assays:
Conditions in all cases: concentration: 1 μM, replicates: in singlicate; n = 1
[1] = system: CDK8
[2] = system: CDK9
[3] = system: CDKL1
[4] = system: CDKL2
[5] = system: CDKL3
[6] = system: CDKL5
[7] = system: CHEK1
[8] = system: CHEK2
[9] = system: CIT
[10] = system: CLK1
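Further: KINOMEscan kinase panel screen.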

Compound: Cl.Cl.NCC(C(=O)Nc1cc(Br)c(-c2ccnc3[nH]ccc23)s1)c1ccccc1 (centres unmarked) [GSK1269851]
- %Inh [1]: 0%
- %Inh [2]: 3%
- %Inh [3]: 20%
- %Inh [4]: 51%
- %Inh [5]: 0%
- %Inh [6]: 0%
- %Inh [7]: 0%
- %Inh [8]: 0%
- %Inh [9]: 99%
- %Inh [10]: 63%

Compound: c1ccc(-c2cnc3nccnn23)cc1 [AH20685]
- %Inh [1]: 49%
- %Inh [2]: 0%
- %Inh [3]: 11%
- %Inh [4]: 0%
- %Inh [5]: 0%
- %Inh [6]: 8%
- %Inh [7]: 0%
- %Inh [8]: 0%
- %Inh [9]: 0%
- %Inh [10]: 4%

Compound: Oc1cc(Nc2ccnc3cc(I)ccc23)ccc1F [GW552771]
- %Inh [1]: 23%
- %Inh [2]: 0%
- %Inh [3]: 0%
- %Inh [4]: 30%
- %Inh [5]: 0%
- %Inh [6]: 0%
- %Inh [7]: 2%
- %Inh [8]: 4%
- %Inh [9]: 30%
- %Inh [10]: 8%

Compound: COc1ccc(-c2coc3ccc(-c4nnc(SCc5ccc(OC)c(C(F)(F)F)c5)o4)cc23)cc1
- %Inh [1]: 20%
- %Inh [2]: 1%
- %Inh [3]: 11%
- %Inh [4]: 0%
- %Inh [5]: 0%
- %Inh [6]: 1%
- %Inh [7]: 0%
- %Inh [8]: 18%
- %Inh [9]: 0%
- %Inh [10]: 26%

Compound: Cl.c1ccc(-c2ccc3c(Nc4ccc5[nH]ccc5c4)ccnc3c2)nc1 [GW440138]
- %Inh [1]: 45%
- %Inh [2]: 0%
- %Inh [3]: 0%
- %Inh [4]: 7%
- %Inh [5]: 0%
- %Inh [6]: 0%
- %Inh [7]: 0%
- %Inh [8]: 34%
- %Inh [9]: 0%
- %Inh [10]: 20%

Compound: C[C@@H](Oc1cc(-n2cnc3cc(-c4ccnc(NCCS(C)(=O)=O)c4)ccc32)sc1C(N)=O)c1ccccc1Cl [GSK907232]
- %Inh [1]: 0%
- %Inh [2]: 11%
- %Inh [3]: 4%
- %Inh [4]: 12%
- %Inh [5]: 0%
- %Inh [6]: 0%
- %Inh [7]: 0%
- %Inh [8]: 0%
- %Inh [9]: 36%
- %Inh [10]: 67%

Compound: Cc1ccc(C(=O)Nc2ccc(Nc3ccnc4cc(-c5nccs5)ccc34)cc2O)cc1.Cl [GW494702]
- %Inh [1]: 23%
- %Inh [2]: 0%
- %Inh [3]: 0%
- %Inh [4]: 28%
- %Inh [5]: 2%
- %Inh [6]: 0%
- %Inh [7]: 4%
- %Inh [8]: 33%
- %Inh [9]: 36%
- %Inh [10]: 1%

Compound: Fc1ccc(-c2ncn(C3CCNCC3)c2-c2ccnc(Oc3ccc(-c4ccccc4)cc3)n2)cc1 [SB-245391]
- %Inh [1]: 92.8%
- %Inh [2]: 12%
- %Inh [3]: 28%
- %Inh [4]: 0%
- %Inh [5]: 32%
- %Inh [6]: 0%
- %Inh [7]: 0%
- %Inh [8]: 0%
- %Inh [9]: 98.9%
- %Inh [10]: 21%
